Measured values reported in the supplement of paper PMC10338343.
± gives the standard deviation.

Tested on: MILI (PIWIL2) piRISC loaded with piRNA #1 (26 nt)
Test: pre-steady-state target cleavage rate (min^-1); guide: piRNA #1 5'p-UGAGGUAGUAGGUUGUAUAGUAUCCA; MIWI and MILI are mouse PIWI proteins and EfPiwi is from a freshwater sponge; tags in brackets are library labels; higher = faster piRNA-guided slicing of the target
Conditions: auxiliary factor: 500 nM mouse GTSF1
Procedure, shortened: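 Cleave-'n-Seq used a transcribed, DNA-blocked target RNA library at 0.1 nM and active affinity-purified piRISC with one synthetic guide at 1 nM, with or without 500 nM GTSF1 partner protein, in HEPES–potassium acetate buffer at 33 °C for 0–8 or 0–960 min. Uncleaved targets were sequenced and normalised to depth and to weakly complementary targets, and three trials were pooled with k3 capped at 0.0001 min^-1. The pre-steady-state cleavage rate was estimated by a burst-and-steady-state fit.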

| Sequence | pre-steady-state target cleavage rate |
| --- | --- |
| GGAGACCAUACUUUACAUCCUACUACCUCA | 0.296 ± 0.029 |
| GGAGACCUAUGUUACAACCUACUACCUCA | 0.0425 ± 0.0076 |
| GGAGACCUAUGUAAACAUCCUACUACCUCA | 0.0128 ± 0.0025 |
| GGAGAGGAUACUCAUACAACCUACUACCUCA | 0.149 ± 0.015 |
| GGAGUUGGAUACUAUACAACCUACUACCUCA | 0.184 ± 0.023 |
| GGAGACCUAUGAUUAACAACCUACUACCUCA | 0.00416 ± 0.0022 |
| GGAGACCUUACUAUACAACCUAGAUCCUCA | 0.00967 ± 0.0031 |
| GGAGACGAUACUAUACAACCAACUUCCUCA | 0.00374 ± 0.0027 |
| GGAGACCUAUCUAUUCAACCUAGUACCUCA | 0.00955 ± 0.0033 |
| GGAGACCAUAGUAUACAACCUACUACCUCA | 0.118 ± 0.012 |
| GGAGACCUAUGAUAACAAGCCUACUACCUCA | < 0.0001 |
| GGAGACCUAUGAUAACAACCUACCUACCUCA | 0.00593 ± 0.003 |
| GGAGACCAUACUAUUCAACCAACUACCUCA | 0.00316 ± 0.0029 |
| GGAGACCAUACUUUACAACCUAGUACCUCA | 0.119 ± 0.025 |
| GGAGACCUAUGUAUACCACCUACUACCUCA | 0.0404 ± 0.0088 |
| GGAGACCUAUGAUUACAACCUACUACCUCG [g2:g17:cont:t1G] | 0.00649 ± 0.0032 |
| GGAGACCUAUGUAUACAACCUACUUCCUCA | 0.0381 ± 0.0071 |
| GGAGACCUAACUAUACAUGCUACUACCUCA | 0.0788 ± 0.013 |
| GGAGACCUAUGUAAACAACCUACUAGCUCA | 0.00495 ± 0.0023 |
| GGAGACCUAACUAUUCAACCUACUACCACA | 0.118 ± 0.022 |
| GGAGACCUUACUAUACAACCUACUAGCUGA | 0.00949 ± 0.0037 |
| GGAGACCUUACUAUACAACGUACAACCUCA | 0.0226 ± 0.0031 |
| GGAGACCUAUGAUUACAACCUACUACACUCA | 0.00616 ± 0.0025 |
| GGAGACCUAACUUUACAACCUACUUCCUCA | 0.0099 ± 0.0053 |
